Source: PubChem BioAssay (Tox21)
A number with no mark means an inactive call. Activity calls are given as the source filed them. Calls come from the whole dose curve; as a rule, active = well fitted activation curve with a large enough effect in the repeat runs; inconclusive = weak or mixed curves; inactive = flat fitted curve, though single readings scatter.

Target: KiSS-1 receptor (Homo sapiens) (UniProt Q969F8)
Experiment: Human kisspeptin (KISS1R) small molecule agonists, calcium flux assay in KISS1R-HEK293 cells (AID 1920064)
Conditions: KISS1R-HEK293, calcium flux fluorescence, agonist; series mostly up to 76.8 µM
Text: National Center for Advancing Translational Sciences [NCATS]
Division of Preclinical Innovation [DPI]
U.S. Environmental Protection Agency [EPA]
National Institutes of Environmental Health Sciences [NIEHS]
National Toxicology Program [NTP]
U.S. Food and Drug Administration [FDA]
Kisspeptin and its receptor KISS1R play key roles in mammalian reproduction due to their involvement in the onset of puberty and control of the hypothalamic-pituitary-gonadal axis such as regulates GnRH release from the hypothalamus. The kisspeptin/KISS1R system also plays a direct role in peripheral organs (including the ovary, testis, uterus, and placenta) and is implicated in reproductive diseases such as miscarriage and polycystic ovary syndrome (PCOS). Abnormal KISS1R activity is associated with abnormal puberty, infertility, endometriosis, and hormone-dependent tumors. The KISS1 receptor (KISS1R, also called GPR54), a G-protein-coupled receptor (GPCR), acts (through phospholipase C) to increase intracellular inositol trisphosphate and then release intracellular calcium stores. Cell-based KISS1R-HEK293 assay is using HEK293 cells that have been genetically engineered to express the human KISS1R, which activity can be measured by calcium signaling. A compound/drug can activate (agonist) KISS1R that can be monitored by levels of intracellular calcium.
KISS1R-HEK293 cells developed by Codex Corp contain human KISS1R gene, which was stably integrated into HEK 293 cells. The compound activation can be detected by fluorescence intensity via calcium flux assay. This cell line has been used to screen the Tox21 10K compound library to identify agonists of KISS1R.
KISS1R-Hek293 cells were dispensed at 1500 cells/4uL/well in 1536-well black wall/clear bottom plates using a multidrop dispenser. After the assay plates were incubated at a 37 C/5% CO2 incubator for 18 hours, 4 microL of Calcium Dye Solution was added to each well. The plates were incubated at 37 C for 1 hour. And then 23 nL of compounds dissolved in DMSO, positive controls, or DMSO only was transferred to the assay plate by a pin tool station. The fluorescence intensity in the plates was measured using FDSS 7000EX kinetic plate reader with a filter set of Ex/Em=480/540 for 3 min at 1 sec intervals. Each test compound was measured at 15 concentrations and in triplicates.
% is set by controls: 0 for no effect and ±100 for the full control effect.

Chain of KiSS-1 receptor (Homo sapiens) (Q969F8 whole entry, looked up): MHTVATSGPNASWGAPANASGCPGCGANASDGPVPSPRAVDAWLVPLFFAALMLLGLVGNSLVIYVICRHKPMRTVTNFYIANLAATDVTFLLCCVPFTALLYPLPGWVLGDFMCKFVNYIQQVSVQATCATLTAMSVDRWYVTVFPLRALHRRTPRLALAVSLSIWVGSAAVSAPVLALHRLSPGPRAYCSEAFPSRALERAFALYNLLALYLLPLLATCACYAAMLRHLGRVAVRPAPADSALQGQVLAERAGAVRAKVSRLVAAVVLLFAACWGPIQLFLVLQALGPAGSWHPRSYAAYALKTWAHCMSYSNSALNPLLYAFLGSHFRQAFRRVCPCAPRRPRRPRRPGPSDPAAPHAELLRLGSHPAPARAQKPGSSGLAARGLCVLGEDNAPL

SMILES	outcome	activation
COC(=O)c1ccc(I)cc1S(=O)(=O)NC(=O)Nc1nc(C)nc(OC)n1	inactive	
CCCCCCCCCCOCC(O)CN (stereo not given)	inactive	
O=c1[nH]c(=O)c2[nH]c(=O)[nH]c2[nH]1		-0.365% [at 6.97 µM]
CCc1cccc(C)c1	inactive	
CCCCCCCCCCCCCCBr	inactive	
CCCCOC(=O)C(C)CC (stereo not given)	inactive	
COc1ccc(C(=O)Nc2ccccc2)cc1[N+](=O)[O-]	inactive	
FC(F)(F)C(F)(F)C(F)(F)C(F)(F)C(F)(F)C(F)(F)C(F)(F)C(F)(F)Br	inactive	
CCCc1ncc(C(=O)O)s1	inactive	
CC1CCc2c(N3CCC(O)CC3)c(F)cc3c(=O)c(C(=O)O)cn1c23 (stereo not given)	inactive	
O=[N+]([O-])c1cc(Cl)c(Cl)c(Cl)c1Cl	inactive	
CN(C)CCc1c[nH]c2ccc(CS(=O)(=O)N3CCCC3)cc12	inactive	
Cc1ccc(=O)n(-c2ccccc2)c1	inactive	
CCNc1nc(NC(C)(C)C)nc(OC)n1	inactive	
N#C[C@@H]1CC(F)(F)CN1C(=O)CNC1CC2CCC(C1)N2c1ncccn1 (stereo not given in full)	inactive	
CCCCC(CC)C(=O)OC(C)C (stereo not given)	inactive	
ONc1ccccc1	inactive	
CCOC(CN1CCN(CC(C)C(=O)c2ccccc2)CC1)c1ccccc1 (stereo not given)		2.43% [at 15.8 µM]
C[C@]1(Cn2ccnn2)[C@H](C(=O)O)N2C(=O)C[C@H]2S1(=O)=O	inactive	
OC[C@@H](O)[C@H](O)[C@@H](O)[C@@H](O)CO	inactive	

SMILES	outcome	activation
CO[Si](CCC1CCC2OC2C1)(OC)OC (stereo not given)	inactive	
COC(=O)c1cc(C(=O)OC)cc(S(=O)(=O)O)c1	inactive	
C#CC(C)(CC)OC(=O)c1ccccc1C(=O)O (stereo not given)	inactive	
CC1(C)CC(N)CC(C)(C)N1	inactive	
CN1[C@@H]2CC[C@H]1CC(OC(=O)C(O)c1ccccc1)C2 (stereo not given in full)	inactive	
CN1CCOC(c2ccccc2)c2ccccc2C1 (stereo not given)	inactive	
Clc1ccc(C(Cn2ccnc2)OCc2c(Cl)cccc2Cl)c(Cl)c1 (stereo not given)	inactive	
COCCO	inactive	
Cc1ccc2ccccc2n1	inactive	
C=C(C)C(=O)OCCN(C)C	inactive	
Cc1c(N)cccc1[N+](=O)[O-]	inactive	
CCCN(CCC)C(=O)C(CCC(=O)OCCCN1CCN(CCOC(=O)Cc2c(C)n(C(=O)c3ccc(Cl)cc3)c3ccc(OC)cc23)CC1)NC(=O)c1ccccc1 (stereo not given)	inactive	
CC(=O)Nc1ccn(C2COC(COC(=O)c3ccccc3)O2)c(=O)n1 (stereo not given)	inactive	
CN(C)CCCSc1ccccc1NC(=O)/C=C/c1ccccc1	inactive	
CCCCC(=O)O[C@]1(C(=O)CO)[C@H](C)C[C@H]2[C@@H]3CCC4=CC(=O)C=C[C@]4(C)[C@@]3(F)[C@@H](O)C[C@@]21C	inactive	
CN(C)CCC[C@@]1(c2ccc(F)cc2)OCc2cc(C#N)ccc21	inactive	
CC(=O)Nc1ccc(S(=O)(=O)Nc2cc(C)on2)cc1	inactive	
NCCS	inactive	
CC(C)CCOC(=O)CC(C)C	inactive	
CC(C)NCC(O)c1ccc(NS(C)(=O)=O)cc1 (stereo not given)	inactive	
